# TDP1 inh = TDP1 (human) enzyme inhibition | Q9NUW8 | recombinant TDP1, AlphaScreen DNA substrate cleavage | Potency, µM (series often up to 130 µM), hits mostly inhibitors | 0.28% of 350,000 active | AID 485290; also: nearly all actives have a fitted effect of over 40% in size
# Target sequence (Q9NUW8 whole entry, looked up): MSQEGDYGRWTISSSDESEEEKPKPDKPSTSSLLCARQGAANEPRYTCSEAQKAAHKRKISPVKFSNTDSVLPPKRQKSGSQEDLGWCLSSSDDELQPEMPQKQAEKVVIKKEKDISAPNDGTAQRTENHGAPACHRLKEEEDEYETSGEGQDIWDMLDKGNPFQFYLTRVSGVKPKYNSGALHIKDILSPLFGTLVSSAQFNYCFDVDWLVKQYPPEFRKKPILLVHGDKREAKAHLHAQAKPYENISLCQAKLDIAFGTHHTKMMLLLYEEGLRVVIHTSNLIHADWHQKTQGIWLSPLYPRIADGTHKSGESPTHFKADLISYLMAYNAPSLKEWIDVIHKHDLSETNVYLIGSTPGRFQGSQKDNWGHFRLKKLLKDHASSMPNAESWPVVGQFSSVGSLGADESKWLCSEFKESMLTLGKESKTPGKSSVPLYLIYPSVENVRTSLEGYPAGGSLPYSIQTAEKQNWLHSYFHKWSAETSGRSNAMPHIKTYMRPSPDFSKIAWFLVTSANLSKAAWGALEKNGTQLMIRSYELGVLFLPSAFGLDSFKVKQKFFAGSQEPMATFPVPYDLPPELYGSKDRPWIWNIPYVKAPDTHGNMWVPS
#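 Steps: enzyme plus compound, 15 min RT; add biotin/phosphotyrosine-FITC oligonucleotide (15 nM final), react 5 min; add donor/acceptor beads (10 ug/ml final), 10 min; read AlphaScreen. Tdp1 at 1 nM final.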
# DT40 TDP1 no CPT = qHTS for Inhibitors of human tyrosyl-DNA phosphodiesterase 1 (TDP1): qHTS in cells in absence of CPT; DT40 Tdp1-/- hTDP1 cells, no CPT, ATP luminescence, 48 h; AID 686978, 2013; 15% of 420,000 active; Potency, µM (doses to about 46.2 µM), actives largely listed as inhibitors; also: nearly all actives have a fitted effect of over 55% in size
#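 Cells were dispensed at 400 per well, compounds added by pin tool, plates incubated ≥48 hr at 37 °C, then CellTiter-Glo added for 30 min at room temperature before luminescence reading. Line: DT40 Tdp1-/- complemented with hTDP1; camptothecin omitted.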
# ELG1 DNA repair = inhibitors of ELG1-dependent DNA repair in HEK293T cells; HEK293T ELG1-luciferase reporter, luminescence, 16 h; DNA damage induced by 5-fluorouridine; Potency, µM (titrated, usually from 46.1 µM), usual class: inhibitors; 2.3% of 330,000 active; AID 504467; also: nearly all actives have a fitted effect of over 55% in size
#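 Overnight (16 hr) co-exposure of 2,000 cells/well to 5-fluorouridine and compound at 37 °C preceded detection. Luciferase was quantified via ONE-Glo luminescence; loss of signal denotes inhibition.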
# IL-1B inflam inh = inflammasome signaling inhibition, IL-1 beta readout; THP-1 LPS/ATP IL-1B secretion, AlphaLISA, 16 h; hits give low values; 4.7% of 360,000 active; activity change, % at 57.5 µM; in the data active = activity change below about -50%; inconclusive = mostly about -30% to -49%
#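 Secreted IL-1B measured by AlphaLISA bead assay after 16 h compound exposure of THP-1 cells; compounds (final up to 57.5 uM) added 1 h before LPS (250 ng/mL) and ATP (1.25 mM) stimulation; lower signal means less secretion.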
# TDP1 cell CPT = growth inhibition of DT40 Tdp1-/-;hTDP1 cells with camptothecin (screen for TDP1 inhibitors). chicken DT40 Tdp1-/-;hTDP1 cells + 20 nM CPT, ATP luminescence, 48 h. Potency, µM (titrated, usually from 46.2 µM), hits mostly inhibitors. 12% of 420,000 active. AID 686979; also: nearly all actives have a fitted effect of over 55% in size
#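 Chicken DT40 Tdp1-/- cells stably complemented with human TDP1 were seeded at 400 cells/well in medium containing 20 nM camptothecin, exposed to pin-transferred compounds, and grown at 37 °C for at least 48 hr. Viability was read as ATP luminescence.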
# Giardia killer = kills Giardia lamblia. Giardia lamblia trophozoite viability. 0.15% of 340,000 active. activity change, % at 7.66 µM, hits read low. AID 540267; in the data active = activity change below about -80%; inconclusive = between about -30% and that limit;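 also: parasites exposed to compound for two days anaerobically before the ATP read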
#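 Trophozoites 100 cells/well + cpd; 48 hrs, 37 deg C, anaerobic. ATPLite 1-Step added, 15-30 min RT, luminescence read (ATP-based viability).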
# A number is an active result; i = inactive; ? = inconclusive; nt = not tested or not shown; [ ] = remark or other dose. Shown are actives, neighbours in structure and some others; about 19% of the full set was active somewhere. Unless noted, calls follow the shape of the dose curve; as a rule, active = well fitted curve in the direction sought with a large enough effect; inconclusive = small, poorly fitted or top-dose-only effect, or another doubt; inactive = no such curve, though single readings can be large; an effect the other way counts as inactive or inconclusive.
SMILES,TDP1 inh,DT40 TDP1 no CPT,ELG1 DNA repair,IL-1B inflam inh,TDP1 cell CPT,Giardia killer
Cc1cc(C(=O)CSc2nc3ccccc3c(=O)n2C)c(C)n1Cc1ccc2c(c1)OCO2,i,6.51µM,?,i,5.8µM,i
COC(CNC(=O)c1ccc2c(c1)nc(C)n2-c1cccc(C)c1)OC,nt,i,i,i,i,i
CCOC(=O)CNC(=O)COc1coc(CN2CCN(Cc3ccccc3)CC2)cc1=O,i,i,i,i,i,i
CCC(=O)N1CCc2cc(CNS(=O)(=O)c3ccc(Cl)s3)ccc21,i,16.4µM,nt,nt,?,nt
CCCCOc1ccc(C(=O)Nc2onc3c2CCCC3)cc1,i,?,nt,nt,?,nt
CCC(C)NC(=O)C1CCN(S(=O)(=O)c2cc([N+](=O)[O-])ccc2Cl)CC1 (centres undefined),i,i,i,i,?,?
COC(=O)C1OC(OC2CC[C@]3(C)C(CC[C@@]4(C)[C@@H]3CC=C3[C@@H]5CC(C)(C)CC[C@]5(C(=O)OC5OC(CO)C(O)C(O)C5O)CC[C@]34C)C2(C)C)C(O)C(O)C1O[C@H]1OCC(O)C(O)C1O (some centres undefined),i,i,?,-56.3,?,i
Cc1ccc(S(=O)(=O)c2nc(-c3ccccc3Cl)oc2N2CCN(C)CC2)cc1,i,23µM,i,-66,?,i
CCCCOC(=O)c1ccc(Nc2nc3ccccc3c3nnc(C)n23)cc1,i,20.6µM,nt,nt,16.4µM,nt
CC(C)N(Cc1ccccc1)C(=O)c1nc(-c2ccc(Cl)cc2)n2c1CCCCC2,i,18µM,nt,nt,9.2µM,nt
O=C(COc1ccccc1[N+](=O)[O-])Nc1ccc2oc(=O)ccc2c1,i,i,i,i,i,i
CCN(CC)C(=O)CSC1=C(C#N)C(c2cccs2)C=C(C)N1 (centres undefined),i,23µM,i,i,?,i
CCN1C(=O)[C@H]2[C@@H](c3ccc(-c4ccccc4)c(OC)c3)N[C@@](CC(C)C)(C(=O)OC)[C@H]2C1=O,i,15µM,i,i,18µM,i
COc1ccc(NC(=O)CN2CCN(C3c4ccccc4-c4ccccc43)CC2)cc1,i,?,6.51µM,i,?,i
CCC(CC)C(=O)Nc1cc(Cl)ccc1C,i,nt,i,nt,nt,nt
COC(=O)c1c(NC(=O)c2ccccc2)sc(C(=O)c2ccccc2)c1C,i,14.6µM,?,i,16.4µM,i
COC(=O)c1c(C)cccc1C1CN=NC12Cc1ccccc1C2=O (centres undefined),nt,?,nt,-90,15µM,i
COc1ccc(NC(=O)N(C)C[C@H]2Oc3cc(Br)ccc3S(=O)(=O)N([C@H](C)CO)C[C@@H]2C)cc1,nt,?,nt,i,?,nt
C=C[C@]1(C)C[C@@H](OC(=O)CSCCN(CC)CC)[C@]2(C)[C@H](C)CC[C@]3(CCC(=O)[C@H]32)[C@@H](C)[C@@H]1O,nt,3µM,nt,nt,7.5µM,nt
CCOC(=O)c1cc(-c2csc(Nc3c(C)cc(C)cc3C)n2)on1,i,i,i,i,i,i
COC(=O)c1[nH]c2ccc(Br)cc2c1NC(=O)C(C)N1CCN(C2CCCCC2)CC1 (centres undefined),i,16µM,i,-82,5.2µM,i
O=C(CCCC(=O)Nc1ccc(Br)cc1)N/N=C/c1ccccc1,i,i,i,i,i,i
O=C(C[C@H]1C/C=C\CC[C@H](Cc2ccc(F)cc2)C(=O)OC[C@H]2CCCN2C1=O)N[C@H](CO)Cc1ccccc1,i,21µM,23µM,i,23µM,i
CC1(C(=O)NS(=O)(=O)c2cccc(Cl)c2)CCN1C(=O)Cc1cc(F)ccc1F (centres undefined),nt,i,nt,i,i,nt
CC1(C)C[C@](C)(C(=O)c2ccccc2)C=C1c1ccccc1,i,nt,nt,nt,nt,nt
SMILES,TDP1 inh,DT40 TDP1 no CPT,ELG1 DNA repair,IL-1B inflam inh,TDP1 cell CPT,Giardia killer
Cc1nn(S(=O)(=O)c2ccc(C(C)C)cc2)c(C)c1S(=O)(=O)N1CCCCC1,i,i,nt,nt,i,nt
CCn1ncc(Br)c1C(=O)Nc1ccn(C23CC4CC(CC(C4)C2)C3)n1,i,13µM,i,i,21µM,i
Cc1cccc(C)c1Cn1c(C)c(C(=O)NCc2ccc([N+](=O)[O-])cc2)sc1=O,nt,23µM,nt,i,?,nt
COc1ccc(C(CNC(=O)c2cccc(S(=O)(=O)N3CCCc4ccccc43)c2)N(C)C)cc1 (centres undefined),nt,?,nt,-54,?,i
O=C(N/N=C/C=C/c1ccccc1)C1CC1c1ccccc1 (centres undefined),i,12µM,i,i,18µM,i
CC(O)c1nc2ccccc2[nH]1 (centres undefined),nt,i,nt,nt,i,nt
CC(C)NCC(O)c1ccc(O)c(O)c1 (centres undefined),i,i,i,i,?,i
CC1CCN(Cc2c(C#N)c3ccccc3n2C)CC1,i,?,i,?,i,i
COc1ccc(Cl)cc1NC(=O)c1c(NCc2cccs2)sc2c1CCC(C)C2 (centres undefined),i,13µM,nt,nt,?,nt
O=c1nc(-c2ccccc2)c2ccccc2[nH]1,i,i,i,i,i,i
Cc1cc(NC(=O)C2CCCCC2)n(-c2nc3ccccc3[nH]2)n1,i,16µM,?,i,23µM,i
COc1cccc(CNC(=O)C2CCN(c3nnc(-n4c(C)ccc4C)s3)CC2)c1OC,i,i,nt,nt,?,nt
Cc1ccc2nc(N/N=C/c3ccccc3F)nc(-c3ccccc3)c2c1,i,?,?,-52.6,?,i
CC(C(=O)OCC(=O)c1ccc([N+](=O)[O-])cc1)N1C(=O)C2C3C=CC(C3)C2C1=O (centres undefined),i,?,i,-56,16µM,i
CCOc1ccc2nc(NC(=O)c3cc(=O)c4cc(C)cc(C)c4o3)sc2c1,i,i,nt,nt,i,nt
CCc1nc2ccc(C(=O)N(C)Cc3ccco3)cn2c1N(CC)Cc1cccc(Br)c1,nt,13µM,nt,i,12µM,nt
Cc1ccc(/C=N/NC(=O)c2c(C)nc3ccc(Br)cn23)cc1,nt,0.581µM,i,i,0.731µM,i
Oc1c(CN2CCOCC2)cc(COCc2ccccc2)c2cccnc12,i,4.1µM,?,i,4.6µM,i
COc1cc(C(=O)NCCNC(=O)c2ccco2)cc(OC)c1OC,nt,i,nt,i,i,i
O=C(Nc1ccccc1N1CCOCC1)c1cc(-c2ccco2)nc2ccccc12,i,20.6µM,5.17µM,i,20.6µM,i
O=C(c1ccccc1Cl)N1CCN(CCc2ccccn2)CC1,i,i,nt,nt,i,nt
CCN(CC)CCNC(=O)c1cnn(-c2nccc(-c3cc4ccccc4o3)n2)c1C,nt,?,nt,nt,i[9.04 µM],nt
CSc1cccc(NC(=O)Cn2c(=O)n(Cc3ccccc3)c(=O)c3sc4ccccc4c32)c1,i,?,nt,nt,i,nt
